Screening data (PubChem BioAssay)
An excerpt weighted towards active compounds, which were near 0.24% of everything screened.
NPYLR7 agonist: activates Aedes aegypti NPYLR7 receptor. HEK293T NPYLR7/Galpha15, GCaMP6s calcium fluorescence. activation, % at 10 µM. 0.15% of 270,000 active. AID 1259423; in the data active means activation above about 40%
mcGAS inh: blocks mouse cGAS activity; Q8C6L5; recombinant cGAS, Kinase-Glo ATP depletion luminescence; inhibition, % at 12.5 µM; 0.15% of 160,000 active
Target sequence (Q8C6L5 whole entry, looked up): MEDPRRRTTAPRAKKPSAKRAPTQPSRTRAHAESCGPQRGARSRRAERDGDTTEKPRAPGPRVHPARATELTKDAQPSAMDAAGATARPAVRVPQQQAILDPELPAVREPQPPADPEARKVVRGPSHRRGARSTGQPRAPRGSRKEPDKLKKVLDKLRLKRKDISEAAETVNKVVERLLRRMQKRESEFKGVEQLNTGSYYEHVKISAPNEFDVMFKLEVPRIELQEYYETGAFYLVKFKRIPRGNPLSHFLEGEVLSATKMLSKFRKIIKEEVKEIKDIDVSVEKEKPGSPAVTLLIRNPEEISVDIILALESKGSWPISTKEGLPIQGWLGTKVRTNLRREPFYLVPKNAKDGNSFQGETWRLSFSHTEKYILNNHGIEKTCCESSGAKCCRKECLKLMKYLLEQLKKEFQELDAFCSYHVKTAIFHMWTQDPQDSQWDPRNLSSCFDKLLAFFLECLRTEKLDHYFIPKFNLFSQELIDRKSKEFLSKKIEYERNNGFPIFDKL
hcGAS inh: human cGAS inhibition; 0.081% of 290,000 active; inhibition, % at 12.5 µM; Q8N884; recombinant h-cGAS, ATP depletion, Kinase-Glo luminescence
Each line names hits and unclear results; the compound was inactive in the other large screens; ! = not confirmed by another sample. Unless noted, no stated cut-off is given here; in the data, active means inhibition above about 40%; inactive means the rest.

CC(C)=CCCC1=CC[C@H](C(=O)O)[C@H](C(=O)O)C1	none
O=C(O)CN1C(=O)/C(=C\c2ccc(I)cc2)SC1=S	none
CCCc1[nH]n(-c2ccc(Cl)cc2)c(=O)c1/C=C1\NC(=O)N(Cc2ccc(C)cc2)C1=O	NPYLR7 agonist 45.1
CNC(=O)C1CCN(CC(=O)N2c3ccccc3CCC2C)CC1 (centres undefined)	none (no result: mcGAS inh)
Nc1ccccc1-c1nc(-c2ccccc2)nc2ccccc12	none
CN(CCC1CCOCC1)C(=O)CCSc1ccc2c(c1)OCCO2	none
Cc1ccc(CSc2nc(CC(=O)O)cs2)cc1	none (no result: mcGAS inh)
Cc1cccc(C2=N/C(=C\c3cc4cc5c6c(c4oc3=O)CCCN6CCC5)C(=O)O2)c1	NPYLR7 agonist 116.8
O=C(c1cccs1)N1CC[C@@H](c2ccc3ccccc3c2)[C@H](O)C1	none (no result: NPYLR7 agonist)
CCc1ccccc1C1c2cccn2CCCN1Cc1ccccc1[N+](=O)[O-] (centres undefined)	none
O=C1c2ccccc2C(=O)c2c1ccc(O)c2O	none (no result: mcGAS inh)
O=C1NC(=S)SC1=Cc1c(F)cccc1Cl	hcGAS inh 47.6 (no result: mcGAS inh)
COc1ccc(-c2[nH]n(-c3nc4ccccc4s3)c(=O)c2C=NCCN2CCOCC2)cc1	none (no result: mcGAS inh)
CC(C)CN1C(=O)C(=Cc2c(N3CCN(CCO)CC3)nc3ccccn3c2=O)SC1=S	NPYLR7 agonist 79
O=C1NC(=S)S/C1=C/c1cccc(O)c1	none (no result: mcGAS inh)
COc1ccccc1N=c1oc2ccc3ccccc3c2cc1-c1nc2ccccc2[nH]1	none (no result: mcGAS inh)
COC(=O)CCc1c(C)nn(-c2ccc(C(=O)NC(c3ccccc3)c3ccc(Cl)cc3)cc2)c1C (centres undefined)	none
Cc1cc(C)c(C)c(OCCCNC(=O)N2CCN(S(=O)(=O)c3ccccc3[N+](=O)[O-])CC2)c1	none
COC(=O)C1=C(C)NC(C)=C(C(=O)OC)C1c1cc(Cl)ccc1OC(F)F	none
O=c1oc2c(-c3ccc(Br)cc3)cc(O)cc2s1	none
CN(Cc1ccc(-c2ccc(Cl)cc2)o1)C(=O)CCl	mcGAS inh 50
CCN(CCn1cccn1)C(=O)CCc1nnc(CCc2ccccc2OC)o1	none
CCCc1ccc2oc(C(=O)N3CCN(C(=O)c4cccs4)CC3)c(C)c2c1	none (no result: mcGAS inh)
CC[n+]1c(C)cc(Cl)c2ccccc21	none
COc1cc(C(=O)NC2CCc3ccccc32)ccc1OC(F)F (centres undefined)	none (no result: mcGAS inh)
COc1cccc(C2CN(C(=O)CC(C)(C)C)CC2C(=O)NCc2ccccn2)c1OC (centres undefined)	hcGAS inh active (no result: mcGAS inh)
CCCN1CCc2c(sc3c2c(NC(CC)CO)nc2nnnn23)C1 (centres undefined)	NPYLR7 agonist 69 (no result: mcGAS inh)
CC[n+]1c2ccccc2cc2ccccc21	none (no result: mcGAS inh)
OC(c1ccccc1)=c1ccc2cccc3ncnc1c23	none (no result: mcGAS inh)
CC(C)(C)C1CCC(C(=O)NNC(=O)c2cccc(Cl)c2)CC1 (centres undefined)	none (no result: mcGAS inh)
O=C(c1ccc(C(F)(F)F)c(F)c1)N1CCC(n2c(=O)[nH]c3ccccc32)CC1	none (no result: mcGAS inh)
O=C1NC(=S)SC1=Cc1ccc(C(=O)O)cc1	mcGAS inh 65
CCOC(=O)C1=C(O)/C(=C\c2cc(OC)cc(OC)c2)SC1=Nc1ccccc1F	none
CCCCN1C(=O)C(=Cc2cccnc2)NC1=S	none (no result: mcGAS inh)
COc1ccc(NCN2C(=O)c3ccccc3C2=O)cc1	none
O=C(COc1cccc(Cl)c1)N=Nc1c(O)[nH]c2ccccc12	none (no result: mcGAS inh)
CCCCN(CC(=O)Nc1cc(C(C)(C)C)nn1-c1ccc(Cl)cc1)S(=O)(=O)c1ccc(C)cc1	none
O=c1oc2cc(O)ccc2cc1-c1nc2ccccc2s1	NPYLR7 agonist 140.5
CCOC(=O)C1=C(O)/C(=C\c2ccc(N(C)C)cc2)SC1=Nc1ccc(OC)cc1OC	NPYLR7 agonist 79
CCCc1nc(C(=O)N2CCCC(c3[nH]ncc3CC)C2)cs1 (centres undefined)	none
O=C(O)c1csc(CSc2nnc(-c3ccncc3)n2-c2cccc(C(F)(F)F)c2)n1	NPYLR7 agonist 49
COc1ccc(C(=O)N(Cc2ccccc2)C2CCC(NC(=O)C3CCN(C(=O)c4ccc(Cl)cc4)CC3)CC2)cc1 (centres undefined)	none
COc1ccc2c(c1OC)C(=O)OC2CC(=O)c1ccc([N+](=O)[O-])cc1 (centres undefined)	mcGAS inh 58
O=C(CSc1nc(=O)n(CCCO)c2c1CCCC2)Nc1cccc([N+](=O)[O-])c1	mcGAS inh 47
Nc1ncnc2c1ncn2C1O[C@H](CO)[C@@H](O)[C@@H]1O (some centres undefined)	none
NC(=O)N/N=c1\oc2ccccc2cc1-c1nc2ccccc2[nH]1	mcGAS inh 48
COc1ccc(Cl)cc1NC(=O)/C(C#N)=C/c1coc2ccc(C)cc2c1=O	NPYLR7 agonist 50 (no result: mcGAS inh)
O=C(Nc1ccc(Cl)cc1)N1CCCN(C2CC2)CC1	none (no result: mcGAS inh)
COc1cc(C=C2C(=O)N(C)C(=O)N(C)C2=O)cc(I)c1O	none
CN1CCC(=C2c3ccccc3Sc3ccccc32)CC1	NPYLR7 agonist 54!
CCN1CCN(c2ccc(NC(=O)CCSc3ccc(F)c(F)c3)cc2)CC1	none (no result: mcGAS inh)
COc1cccc(C=CC(=O)c2ccc(OC)c(OC)c2)c1	none
CN(Cc1ccccc1)c1nc(CCN)nc2ccccc12	hcGAS inh 47
OCC1OC(Oc2ccccc2Cl)C(O)C(O)C1O (centres undefined)	none
CC(=O)Nc1c(-c2cc(C)cc(C)c2)nc2cc(C)ccn12	none
CN(C(=O)CS(=O)(=O)CCCc1ccccc1)c1ccnn1C	none
Cc1ccc(N2NC(=O)/C(=C/c3cccc(OC(=O)c4cccs4)c3)C2=O)cc1Cl	mcGAS inh 53
CCCCCC(=O)Nc1cc(C(=O)OC)cc(C(=O)OC)c1	none
O=C1NC(=S)SC1=Cc1ccc(F)cc1	none
Cn1c(-c2ccncc2)nn(CN2CCN(c3ccccc3)CC2)c1=S	none (no result: mcGAS inh)
O=C(COc1ccc2ccccc2c1)N1CCN=C1SCc1cccnc1	none (no result: mcGAS inh)
Nc1ncnc2c1ncn2[C@@H]1O[C@H](CO)[C@@H](O)[C@H]1O	NPYLR7 agonist 52 (no result: mcGAS inh)
Nc1nc(Cl)nc2c1ncn2[C@@H]1O[C@H](CO)[C@@H](O)[C@H]1O	NPYLR7 agonist 76 (no result: mcGAS inh)
COc1cc(C=C2C(=O)N(C)C(=O)N(C)C2=O)cc([N+](=O)[O-])c1O	mcGAS inh 45.7
COc1ccc(OC)c(C2NC(=O)CCC2[N+](=O)[O-])c1 (centres undefined)	none (no result: mcGAS inh)
CCNC(=O)N1CCC2(CC1)[C@@H](C(=O)OCC)[C@@H](O)C(=O)N2Cc1ccccc1	none
Cc1[nH]c(/C=C2\C(=O)Nc3ccc(S(=O)(=O)N(C)c4cccc(Cl)c4)cc32)c(C)c1C(=O)N1CCN(C)CC1	none
CCOc1cc2c(C#N)c(N(CC(C)C)CC(C)C)nc(N)c2c(N)n1	none (no result: mcGAS inh)
O=C1NN=C(c2ccccc2)C/C1=N/Nc1ncnc2ccccc12	none
O=C(O)C1C2CC3C1C(=O)Oc1ccc(Br)cc1C1c4sc(=O)[nH]c4SC2C13 (centres undefined)	mcGAS inh 41
Cc1csc(C(C#N)C(=O)c2cn(CC(=O)C(C)(C)C)nn2)n1 (centres undefined)	hcGAS inh 45
